In the library only some 7.9% were active in any assay of this set; here they are far more common.
KB-V1 cytotox: qHTS assay for MDR1-selective chemotherapeutics: Primary screen using the drug-selected MDR subline cells KB-V1. KB-V1 MDR cells viability, CellTiter-Glo, 72 h. Potency, µM (top dose mostly 46.1 µM), usual class: cytotoxic. 400,000 compounds, 3.4% hits; note: % is set by controls: 0 for no effect and ±100 for the full control effect; nearly all actives have a fitted effect of over 60% in size
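In this primary screen, KB-V1 cells overexpressing P-gp are incubated with library compounds (lowest to highest concentration) for 72 h at 37 degrees C before a luminescent ATP viability read.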
KB-3-1 tox: qHTS assay for MDR1-selective chemotherapeutics: Primary screen using the parental adenocarcinoma cell KB-3-1; KB-3-1 viability, CellTiter-Glo ATP luminescence, 72 h; Potency, µM (series often up to 46.1 µM), usual class: cytotoxic; 400,000 compounds, 1.4% hits; note: % is set by controls: 0 for no effect and ±100 for the full control effect; nearly all actives have a fitted effect of over 60% in size
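Cytotoxicity in the drug-sensitive parental line KB-3-1 was scored as loss of CellTiter-Glo luminescence following 72 h incubation with compound. Values come from curve fitting of normalized concentration-response data.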
HT1080 IDH1KD tx: qHTS for induction of synthetic lethality in tumor cells producing 2HG: qHTS for the HT-1080-IDH1KD cell line | HT-1080 IDH1 knockdown viability, ATP luminescence, 48 h | Potency, µM (top dose mostly 46.1 µM), without a hit: at the highest dose activity, negative = toxicity, usual class: cytotoxic | 360,000 compounds, 2% hits;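 note: 0% = DMSO wells and -100% = cell-free medium wells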
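Knockdown cells (IDH1KD HT-1080) received compounds 2 h after plating at 750 cells/well and were kept 48 h at 37 °C in 5% FBS RPMI. A CellTiter-Glo luminescence read gave % activity for curve fitting.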
SW480 rerep: A quantitative high throughput screen for small molecules that induce DNA re-replication in SW480 colon adenocarcinoma cells; SW480 DNA re-replication, Hoechst DNA content imaging, 48 h; Potency, µM (top dose mostly 46.1 µM), for the others: at the highest dose re-replication activation, actives largely listed as activators; AID 624297, 2012; 340,000 compounds, 1.8% hits; note: % of control where 0% means no effect; nearly all actives have a fitted effect of over 55% in size
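Image-based read-out: total Hoechst fluorescence of nuclei (405 nm excitation, 500-530 nm emission), with hits raising the fraction of high-intensity nuclei. SW480 colon cells incubated 48 hr with compounds at 37 C.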
MCF10A rerep: A quantitative high throughput screen for small molecules that induce DNA re-replication in MCF 10a normal breast cells; MCF 10A DNA re-replication, Hoechst nuclear intensity, 48 h; Potency, µM (top dose mostly 46.1 µM), without a hit: top-dose activity, positive = re-replication, actives largely listed as activators; 350,000 compounds, 2.9% hits; AID 624296, 2012; note: % of control where 0% means no effect; nearly all actives have a fitted effect of over 50% in size
HT1080-NT tox: qHTS for induction of synthetic lethality in tumor cells producing 2HG: qHTS for the HT-1080-NT fibrosarcoma cell line; AID 686970, 2013; HT-1080-NT fibrosarcoma viability, CellTiter-Glo ATP luminescence, 48 h; 360,000 compounds, 1.6% hits; Potency, µM (highest dose often 46.1 µM), inactives show at the highest dose activity, negative = less viability, most hits filed as cytotoxic;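 note: NT is the 2HG producing partner of a matched IDH1 knockdown line; 0% = DMSO-treated cells and -100% = media-only wells without cells; nearly all actives have a fitted effect of over 55% in size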
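Compounds were tested in concentration-response format on HT-1080-NT cells for 48 hours at 37 degrees C. Cell viability came from CellTiter-Glo luminescence; curves were classified by r2, response magnitude and activity.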
The depositor's hits bear a star; i = inactive; ? = inconclusive; · = no result given. Calls come from the whole dose curve; as a rule, active = well fitted curve in the direction sought with a large enough effect; inconclusive = small, poorly fitted or top-dose-only effect, or another doubt; inactive = no such curve, though single readings can be large; an effect the other way counts as inactive or inconclusive. Potency is the fitted concentration of half-maximal effect.

SMILES	KB-V1 cytotox	KB-3-1 tox	HT1080 IDH1KD tx	SW480 rerep	MCF10A rerep	HT1080-NT tox
CC1CC(C)(C)N(C(=O)CSc2ccc(-c3ccc(F)cc3)nn2)c2ccccc21 (configuration not stated)	21µM*	i	?	?	25%	?
CCOC(=O)N1CCN(C(=S)NC(=O)c2cc(Br)ccc2Cl)CC1	i	i	3%	-4%	4%	10%
Cc1cccc(N(Cc2cc(=O)[nH]c3ccccc23)C(=O)CCl)c1	?	i	?	?	?	21µM*
CCOC(=O)c1cnc2ccc(OC)cc2c1Nc1cccc(C(C)=O)c1	i	i	·	·	·	·
CCOC(=O)c1[nH]c2ccccc2c1NC(=O)c1ccc(OCC)cc1	i	i	·	·	·	·
CCOc1cccc(CNCCO)c1OCc1ccc(Cl)cc1Cl	i	i	-25%	?	?	-4%
CCOC(=O)c1cc(-c2ccccc2)n(CCCC(=O)Nc2ccc(C(C)C)cc2)c1C	?	i	·	·	·	·
O=C(Nc1c(O)c2ccccc2oc1=O)c1cccc(F)c1	i	i	·	·	·	·
COc1ccc(Nc2c(-c3ccc(C)o3)nc3cc(C)ccn23)cc1	i	23µM*	·	·	·	·
CN(C)CCNS(=O)(=O)c1ccc(N2CCN(c3ccc(F)cc3)CC2)c([N+](=O)[O-])c1	?	?	18µM*	?	?	?
CN(Cc1ccccc1)C(=O)C1CCCN(Cc2cccc(Cl)c2)C1 (configuration not stated)	i	?	?	-43%	0.29µM*	?
S=P(N1CC1)(N1CC1)N1CC1	i	i	-1%	2.1µM*	?	23%
COc1cc(NC(=O)Nc2cccc(-c3noc(C)n3)c2)cc(OC)c1OC	i	i	·	·	·	·
COc1ccc(OC)c(NC(=S)NCCSc2ccc(C)cc2)c1	23µM*	i	0%	0%	0%	5%
O=c1c(Cl)c(Cl)cnn1-c1ccccc1	i	18µM*	4.6µM*	4.1µM*	3.7µM*	4.1µM*
COc1cc(/C=N/Nc2ccc(C(F)(F)F)cn2)cc(OC)c1O	i	?	?	12µM*	23%	?
CCOc1ccccc1N1CCN(C(=O)C2CSC3(C)CCC(=O)N23)CC1 (configuration not stated)	18µM*	i	-8%	-5%	-6%	4%
CC(C)(C)C1CCC(OCC(O)CN2CCN(Cc3ccccc3)CC2)CC1 (configuration not stated)	i	i	-13%	15µM*	41%	-22%
COc1ccc(S(=O)(=O)N(C)C[C@H]2Oc3c(NC(=O)Nc4ccc(C(F)(F)F)cc4)cccc3C(=O)N([C@H](C)CO)C[C@@H]2C)cc1	?	?	21µM*	25%	?	?
Cc1oc(-c2ccc(C(=O)NCc3cccc(F)c3)cc2)nc1COc1ccccc1	i	i	·	·	·	·
CCOc1cccc(-c2nn(-c3ccccc3)cc2/C=C(/C#N)C(=O)NCCCn2ccnc2)c1	?	i	?	?	21µM*	26µM*
COc1ccc(-c2nn(-c3ccccc3)cc2/C=C/C(=O)OCC(=O)Nc2ccccc2C#N)cc1	?	?	-20%	1%	15µM*	-12%
O=C(Nc1c(C(=O)N2CCN(c3ccccc3)CC2)oc2ccccc12)c1ccco1	i	i	·	·	·	·
COc1ccc(C(=O)CC(=O)c2ccccc2)cc1	?	i	-17%	2.9µM*	2%	-12%
CNc1cc([N+](=O)[O-])ccc1OCc1ccccc1	i	i	4%	-5%	11%	10%
SMILES	KB-V1 cytotox	KB-3-1 tox	HT1080 IDH1KD tx	SW480 rerep	MCF10A rerep	HT1080-NT tox
CSc1nsc(/C=C/Nc2ccc(F)cc2F)c1C#N	i	i	-3%	?	?	-4%
Cc1ccnc(Sc2ccc([N+](=O)[O-])cc2[N+](=O)[O-])n1	?	?	?	12µM*	?	?
Cc1cc(C)c2c(=O)n(CC(=O)Nc3ccc(Cl)cc3)sc2n1	i	i	?	?	?	-18%
O=C(Nc1ccc2c(c1)OCCO2)c1cccc2nc3ccccc3nc12	6.5µM*	?	-14%	5%	?	-2%
COC(=O)CC1(C(=O)OC)Oc2ccc(Br)cc2C(=O)N1c1cccc(Cl)c1Cl (configuration not stated)	5.2µM*	?	?	18µM*	?	21µM*
CCc1nc2ccc(C(=O)Nc3ccc4c(c3)OCC(=O)N4)cn2c1N(C)Cc1nccn1C	i	i	12%	·	·	17%
COc1cc(OC)c(NC(=O)CN2CCCN(Cc3ccccc3C)S2(=O)=O)cc1Cl	i	i	·	·	·	·
CCC(=O)Nc1cccc(-c2cn3c(C)csc3n2)c1	i	i	·	·	·	·
Nc1nc(SCc2ccccc2[N+](=O)[O-])c2ncn(Cc3ccccc3)c2n1	i	i	?	?	22%	?
COc1cc(C(=O)N2CCN(c3ccc(C)cc3C)CC2)cc(OC)c1OC	?	2.3µM*	5.8µM*	6.5µM*	18µM*	4.6µM*
N/C(=N\OC(=O)C12CC3CC(CC(C3)C1)C2)c1ccncc1	i	i	-16%	-8%	?	-4%
CCCCn1c(CNC(=O)c2ccc(OC)cc2)nnc1SCC(=O)Nc1ccccc1	i	i	·	·	·	·

Source: PubChem BioAssay
